# Assays:
# Assay in all cases: DAPPL (digital affinity profiling via proximity ligation, sequencing); 10 mM Tris-HCl pH 7.5, 50 mM NaCl, 1 mM DTT, 4% glycerol, room temperature, 30 min; GST-TFs on glutathione beads, 16-mer random dsDNA library, 0.1% formaldehyde crosslink after washing; high values mean tight binding
# FLI1 = target: T1, FLI1 (Homo sapiens, UniProt Q01543 1-452); conditions: protein: recombinant; tags: N-terminal GST; dsDNA, one strand shown
# T1 sequence: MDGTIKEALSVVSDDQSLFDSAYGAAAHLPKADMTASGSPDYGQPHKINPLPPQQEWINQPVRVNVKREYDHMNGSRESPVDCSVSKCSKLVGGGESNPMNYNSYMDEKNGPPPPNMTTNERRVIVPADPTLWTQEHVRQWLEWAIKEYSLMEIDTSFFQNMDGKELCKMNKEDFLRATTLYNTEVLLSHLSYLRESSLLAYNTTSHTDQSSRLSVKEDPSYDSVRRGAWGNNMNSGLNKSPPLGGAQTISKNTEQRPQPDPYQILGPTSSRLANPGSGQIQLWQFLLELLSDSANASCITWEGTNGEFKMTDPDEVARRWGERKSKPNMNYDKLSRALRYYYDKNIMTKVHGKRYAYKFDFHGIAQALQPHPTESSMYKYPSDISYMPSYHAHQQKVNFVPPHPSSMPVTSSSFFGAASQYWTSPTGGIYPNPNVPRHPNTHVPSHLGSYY
# Method in brief: (§1)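 Human transcription factors fused to GST were expressed in yeast, captured on glutathione beads, given DNA barcodes and pooled with a GST-only negative control. Pools were incubated with 200 nmole of a 16-mer random double-stranded DNA library in Tris/NaCl/DTT/glycerol buffer at room temperature for 30 min. They were then washed, crosslinked with 0.1% formaldehyde, proximity-ligated (BsaI/T4 ligase, 1 h, 37 °C), PCR-amplified and sequenced on an Illumina NextSeq500. Binding signal is each 6-mer's read frequency for a factor divided by its frequency for the GST control.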
# ELK1 = target: T2, ELK1 (Homo sapiens, UniProt P19419 1-428); conditions: protein: recombinant; tags: N-terminal GST; dsDNA, one strand shown
# T2 sequence: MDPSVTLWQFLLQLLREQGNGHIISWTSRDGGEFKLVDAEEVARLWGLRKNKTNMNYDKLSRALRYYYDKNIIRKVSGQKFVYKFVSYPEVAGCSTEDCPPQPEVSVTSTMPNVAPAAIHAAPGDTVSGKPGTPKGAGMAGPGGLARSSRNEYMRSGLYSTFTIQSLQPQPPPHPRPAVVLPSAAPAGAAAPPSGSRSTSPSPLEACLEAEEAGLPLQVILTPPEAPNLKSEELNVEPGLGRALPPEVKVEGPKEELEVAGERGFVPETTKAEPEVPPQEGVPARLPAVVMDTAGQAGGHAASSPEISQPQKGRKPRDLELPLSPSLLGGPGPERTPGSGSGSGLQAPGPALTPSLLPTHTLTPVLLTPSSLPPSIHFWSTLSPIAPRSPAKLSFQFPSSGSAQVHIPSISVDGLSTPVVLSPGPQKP
# Method in brief: as §1
# GABPA = target: T3, GABPA (Homo sapiens, UniProt Q06546 1-454); conditions: protein: recombinant; tags: N-terminal GST; dsDNA, one strand shown
# T3 sequence: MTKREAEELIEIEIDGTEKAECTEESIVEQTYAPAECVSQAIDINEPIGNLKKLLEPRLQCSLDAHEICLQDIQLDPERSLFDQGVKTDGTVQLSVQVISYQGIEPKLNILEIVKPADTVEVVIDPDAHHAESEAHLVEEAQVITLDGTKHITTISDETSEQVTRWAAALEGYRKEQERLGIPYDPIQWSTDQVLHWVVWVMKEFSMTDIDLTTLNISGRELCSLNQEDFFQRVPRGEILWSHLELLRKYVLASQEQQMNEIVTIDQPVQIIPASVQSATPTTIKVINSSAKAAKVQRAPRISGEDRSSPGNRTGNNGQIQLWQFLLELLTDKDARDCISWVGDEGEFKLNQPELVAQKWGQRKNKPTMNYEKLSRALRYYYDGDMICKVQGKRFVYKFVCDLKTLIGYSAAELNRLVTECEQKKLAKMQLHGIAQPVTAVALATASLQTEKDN
# Method in brief: as §1
# ERG = target: T4, ERG (Homo sapiens, UniProt P11308 1-479); conditions: protein: recombinant; tags: N-terminal GST; dsDNA, one strand shown
# T4 sequence: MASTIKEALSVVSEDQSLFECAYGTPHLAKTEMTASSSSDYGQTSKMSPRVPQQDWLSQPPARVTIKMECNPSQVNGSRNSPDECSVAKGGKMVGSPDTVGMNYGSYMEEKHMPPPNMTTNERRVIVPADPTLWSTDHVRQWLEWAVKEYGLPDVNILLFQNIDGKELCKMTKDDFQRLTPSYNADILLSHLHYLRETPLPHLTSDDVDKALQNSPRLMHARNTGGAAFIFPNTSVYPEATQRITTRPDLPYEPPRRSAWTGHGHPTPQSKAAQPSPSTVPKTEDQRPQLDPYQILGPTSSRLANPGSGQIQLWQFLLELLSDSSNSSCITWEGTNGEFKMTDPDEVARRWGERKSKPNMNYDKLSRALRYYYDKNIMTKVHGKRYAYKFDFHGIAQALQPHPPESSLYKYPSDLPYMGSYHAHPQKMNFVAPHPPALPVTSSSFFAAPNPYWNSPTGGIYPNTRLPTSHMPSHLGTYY
# Method in brief: as §1
# ELF1 = ELF1 (Homo sapiens, UniProt P32519 1-619); conditions: protein: recombinant; tags: N-terminal GST; dsDNA, one strand shown
# Chain of ELF1 (P32519 whole entry): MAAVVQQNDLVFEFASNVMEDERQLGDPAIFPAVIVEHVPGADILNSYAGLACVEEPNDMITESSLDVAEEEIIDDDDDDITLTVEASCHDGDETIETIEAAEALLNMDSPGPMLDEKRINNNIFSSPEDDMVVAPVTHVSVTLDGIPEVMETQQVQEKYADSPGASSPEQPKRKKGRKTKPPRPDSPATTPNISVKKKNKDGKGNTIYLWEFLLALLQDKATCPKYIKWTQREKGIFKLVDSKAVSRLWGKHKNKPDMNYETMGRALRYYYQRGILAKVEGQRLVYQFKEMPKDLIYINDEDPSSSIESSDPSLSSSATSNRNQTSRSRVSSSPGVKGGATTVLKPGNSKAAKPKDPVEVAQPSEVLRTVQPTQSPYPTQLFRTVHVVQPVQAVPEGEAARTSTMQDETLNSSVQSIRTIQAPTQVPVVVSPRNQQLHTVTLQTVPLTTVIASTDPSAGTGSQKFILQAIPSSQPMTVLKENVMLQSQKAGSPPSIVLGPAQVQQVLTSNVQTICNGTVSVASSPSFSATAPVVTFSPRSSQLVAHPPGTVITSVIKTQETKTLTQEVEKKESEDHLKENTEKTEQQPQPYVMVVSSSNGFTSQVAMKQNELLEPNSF
# Method in brief: as §1
# EHF = target: T5, EHF (Homo sapiens, UniProt Q9NZC4 1-300); conditions: protein: recombinant; tags: N-terminal GST; dsDNA, one strand shown
# T5 sequence: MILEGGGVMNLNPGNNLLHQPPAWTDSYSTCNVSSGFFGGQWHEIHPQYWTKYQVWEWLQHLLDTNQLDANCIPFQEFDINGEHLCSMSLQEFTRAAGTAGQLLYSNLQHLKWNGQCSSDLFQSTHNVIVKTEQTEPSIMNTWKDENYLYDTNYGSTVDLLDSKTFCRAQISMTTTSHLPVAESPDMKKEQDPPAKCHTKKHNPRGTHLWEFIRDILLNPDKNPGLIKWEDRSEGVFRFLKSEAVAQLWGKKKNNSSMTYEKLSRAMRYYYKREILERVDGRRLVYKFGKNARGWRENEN
# Method in brief: as §1
# SPI1 = SPI1 (Homo sapiens, UniProt P17947 1-270); conditions: protein: recombinant; tags: N-terminal GST; dsDNA, one strand shown
# Method in brief: as §1
# SPIB = SPIB (Homo sapiens, UniProt Q01892 1-262); conditions: protein: recombinant; tags: N-terminal GST; dsDNA, one strand shown
# Chain of SPIB (Q01892 whole entry): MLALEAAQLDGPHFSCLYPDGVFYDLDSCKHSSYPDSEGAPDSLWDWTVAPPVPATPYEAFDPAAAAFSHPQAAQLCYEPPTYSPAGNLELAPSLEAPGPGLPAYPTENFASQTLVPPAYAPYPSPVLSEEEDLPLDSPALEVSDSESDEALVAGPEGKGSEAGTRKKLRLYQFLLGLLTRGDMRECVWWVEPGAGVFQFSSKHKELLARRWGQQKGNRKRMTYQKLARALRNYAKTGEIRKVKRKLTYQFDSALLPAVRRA
# Method in brief: as §1
# ELK3 = target: T6, ELK3 (Homo sapiens, UniProt P41970 1-407); conditions: protein: recombinant; tags: N-terminal GST; dsDNA, one strand shown
# T6 sequence: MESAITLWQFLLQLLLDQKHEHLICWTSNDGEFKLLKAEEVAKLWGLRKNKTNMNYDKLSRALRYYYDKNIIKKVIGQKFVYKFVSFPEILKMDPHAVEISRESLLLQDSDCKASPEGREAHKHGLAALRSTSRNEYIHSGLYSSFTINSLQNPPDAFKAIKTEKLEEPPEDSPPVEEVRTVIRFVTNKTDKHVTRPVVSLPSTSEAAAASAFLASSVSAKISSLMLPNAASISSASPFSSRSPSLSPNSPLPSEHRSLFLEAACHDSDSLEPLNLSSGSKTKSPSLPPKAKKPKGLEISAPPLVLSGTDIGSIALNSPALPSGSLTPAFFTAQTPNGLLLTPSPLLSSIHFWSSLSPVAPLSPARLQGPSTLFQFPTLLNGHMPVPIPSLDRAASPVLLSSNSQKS
# Method in brief: as §1
# FEV = target: T7, FEV (Homo sapiens, UniProt Q99581 1-238); conditions: protein: recombinant; tags: N-terminal GST; dsDNA, one strand shown
# T7 sequence: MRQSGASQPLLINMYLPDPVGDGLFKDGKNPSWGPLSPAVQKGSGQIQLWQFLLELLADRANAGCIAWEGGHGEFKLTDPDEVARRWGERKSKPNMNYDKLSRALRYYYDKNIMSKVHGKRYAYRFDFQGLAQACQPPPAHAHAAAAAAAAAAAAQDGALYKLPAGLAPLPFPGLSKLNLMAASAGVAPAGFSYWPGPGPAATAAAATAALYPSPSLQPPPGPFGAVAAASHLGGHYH
# Method in brief: as §1
# ETV5 = ETV5 (Homo sapiens, UniProt P41161 1-510); conditions: protein: recombinant; tags: N-terminal GST; dsDNA, one strand shown
# Chain of ETV5 (P41161 whole entry): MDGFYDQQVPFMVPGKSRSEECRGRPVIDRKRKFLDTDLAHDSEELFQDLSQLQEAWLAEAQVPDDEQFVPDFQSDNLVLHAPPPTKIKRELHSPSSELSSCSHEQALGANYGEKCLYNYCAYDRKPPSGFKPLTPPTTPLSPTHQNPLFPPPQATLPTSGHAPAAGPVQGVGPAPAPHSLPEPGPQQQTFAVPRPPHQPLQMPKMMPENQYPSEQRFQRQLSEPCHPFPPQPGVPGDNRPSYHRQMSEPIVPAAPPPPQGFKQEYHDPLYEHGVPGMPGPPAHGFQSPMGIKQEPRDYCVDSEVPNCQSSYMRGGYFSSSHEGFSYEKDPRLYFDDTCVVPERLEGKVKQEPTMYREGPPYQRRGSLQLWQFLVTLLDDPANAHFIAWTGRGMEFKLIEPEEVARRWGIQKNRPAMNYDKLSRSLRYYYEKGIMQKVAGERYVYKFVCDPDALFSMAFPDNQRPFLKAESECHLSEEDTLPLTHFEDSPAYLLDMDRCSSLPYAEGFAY
# Method in brief: as §1
# HSF1 = HSF1 (Homo sapiens, UniProt Q00613 1-529); conditions: protein: recombinant; tags: N-terminal GST; chain copies: 3; dsDNA, one strand shown
# Chain of HSF1 (Q00613 whole entry): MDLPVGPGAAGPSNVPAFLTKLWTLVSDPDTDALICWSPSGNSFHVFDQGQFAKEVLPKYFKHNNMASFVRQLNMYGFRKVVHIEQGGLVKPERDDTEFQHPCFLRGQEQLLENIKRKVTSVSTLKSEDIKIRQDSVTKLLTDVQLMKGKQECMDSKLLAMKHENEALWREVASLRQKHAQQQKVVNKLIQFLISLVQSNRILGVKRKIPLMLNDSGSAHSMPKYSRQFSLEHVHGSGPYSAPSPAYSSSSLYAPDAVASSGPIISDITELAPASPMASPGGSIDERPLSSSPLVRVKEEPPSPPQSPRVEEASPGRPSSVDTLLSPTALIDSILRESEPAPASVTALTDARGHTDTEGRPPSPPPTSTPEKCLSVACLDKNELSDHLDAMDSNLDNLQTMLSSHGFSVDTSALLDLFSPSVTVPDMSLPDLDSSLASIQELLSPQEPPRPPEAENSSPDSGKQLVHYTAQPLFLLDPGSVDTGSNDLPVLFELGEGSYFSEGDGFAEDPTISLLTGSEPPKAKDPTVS
# Method in brief: as §1
# SPIC = target: T8, SPIC (Homo sapiens, UniProt Q8N5J4 1-248); conditions: protein: recombinant; tags: N-terminal GST; dsDNA, one strand shown
# T8 sequence: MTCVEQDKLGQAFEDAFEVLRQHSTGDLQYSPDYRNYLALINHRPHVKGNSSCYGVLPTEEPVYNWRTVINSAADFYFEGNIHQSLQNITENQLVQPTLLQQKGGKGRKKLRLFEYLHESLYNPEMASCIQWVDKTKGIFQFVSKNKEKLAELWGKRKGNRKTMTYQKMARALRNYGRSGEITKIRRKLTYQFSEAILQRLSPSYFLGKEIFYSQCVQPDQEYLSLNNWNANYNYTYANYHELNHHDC
# Method in brief: as §1
# ELF4 = ELF4 (Homo sapiens, UniProt Q99607 1-663); conditions: protein: recombinant; tags: N-terminal GST; dsDNA, one strand shown
# Chain of ELF4 (Q99607 whole entry): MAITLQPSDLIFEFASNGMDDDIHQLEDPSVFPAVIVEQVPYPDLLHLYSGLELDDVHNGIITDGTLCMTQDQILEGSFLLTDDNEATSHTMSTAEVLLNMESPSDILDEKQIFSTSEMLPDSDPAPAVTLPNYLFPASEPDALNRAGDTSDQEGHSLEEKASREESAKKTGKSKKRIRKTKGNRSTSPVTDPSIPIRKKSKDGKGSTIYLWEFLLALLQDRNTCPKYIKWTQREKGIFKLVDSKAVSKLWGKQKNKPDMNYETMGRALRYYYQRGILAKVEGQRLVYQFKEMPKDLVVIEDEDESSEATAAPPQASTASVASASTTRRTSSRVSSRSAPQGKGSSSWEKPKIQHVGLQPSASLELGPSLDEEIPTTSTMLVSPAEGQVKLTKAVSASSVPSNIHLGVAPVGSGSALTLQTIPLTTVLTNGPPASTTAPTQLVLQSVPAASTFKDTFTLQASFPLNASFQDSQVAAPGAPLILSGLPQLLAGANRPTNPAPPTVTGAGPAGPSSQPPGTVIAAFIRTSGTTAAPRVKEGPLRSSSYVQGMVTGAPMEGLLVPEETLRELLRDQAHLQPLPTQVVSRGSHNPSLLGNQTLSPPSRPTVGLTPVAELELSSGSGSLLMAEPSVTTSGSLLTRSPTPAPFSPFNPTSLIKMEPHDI
# Method in brief: as §1
# ELK4 = target: T9, ELK4 (Homo sapiens, UniProt P28324-2 1-405); conditions: protein: recombinant; tags: N-terminal GST; dsDNA, one strand shown
# T9 sequence: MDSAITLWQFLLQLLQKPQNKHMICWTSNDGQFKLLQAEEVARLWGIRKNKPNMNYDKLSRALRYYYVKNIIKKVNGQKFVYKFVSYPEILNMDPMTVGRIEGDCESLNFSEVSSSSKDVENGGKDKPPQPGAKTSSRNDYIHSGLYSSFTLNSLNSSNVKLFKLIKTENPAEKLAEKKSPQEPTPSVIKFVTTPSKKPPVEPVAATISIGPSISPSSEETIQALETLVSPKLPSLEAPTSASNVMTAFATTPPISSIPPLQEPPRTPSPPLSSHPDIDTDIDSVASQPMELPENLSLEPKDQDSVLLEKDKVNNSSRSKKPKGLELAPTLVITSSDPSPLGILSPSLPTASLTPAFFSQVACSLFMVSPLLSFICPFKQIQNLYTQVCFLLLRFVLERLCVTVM
# Method in brief: as §1
# ETV2 = target: T10, ETV2 (Homo sapiens, UniProt O00321 1-342); conditions: protein: recombinant; tags: N-terminal GST; dsDNA, one strand shown
# T10 sequence: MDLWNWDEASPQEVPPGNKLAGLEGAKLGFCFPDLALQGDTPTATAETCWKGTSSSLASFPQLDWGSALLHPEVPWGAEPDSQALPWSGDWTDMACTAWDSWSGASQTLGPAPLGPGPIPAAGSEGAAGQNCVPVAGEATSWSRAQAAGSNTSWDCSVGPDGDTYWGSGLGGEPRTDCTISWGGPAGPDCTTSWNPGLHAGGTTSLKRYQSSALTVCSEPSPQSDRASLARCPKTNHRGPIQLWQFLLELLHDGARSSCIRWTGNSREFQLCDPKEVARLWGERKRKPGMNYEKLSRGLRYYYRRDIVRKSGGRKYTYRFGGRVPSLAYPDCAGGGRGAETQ
# Method in brief: as §1
# ELF3 = target: T11, ELF3 (Homo sapiens, UniProt P78545 1-371); conditions: protein: recombinant; tags: N-terminal GST; dsDNA, one strand shown
# T11 sequence: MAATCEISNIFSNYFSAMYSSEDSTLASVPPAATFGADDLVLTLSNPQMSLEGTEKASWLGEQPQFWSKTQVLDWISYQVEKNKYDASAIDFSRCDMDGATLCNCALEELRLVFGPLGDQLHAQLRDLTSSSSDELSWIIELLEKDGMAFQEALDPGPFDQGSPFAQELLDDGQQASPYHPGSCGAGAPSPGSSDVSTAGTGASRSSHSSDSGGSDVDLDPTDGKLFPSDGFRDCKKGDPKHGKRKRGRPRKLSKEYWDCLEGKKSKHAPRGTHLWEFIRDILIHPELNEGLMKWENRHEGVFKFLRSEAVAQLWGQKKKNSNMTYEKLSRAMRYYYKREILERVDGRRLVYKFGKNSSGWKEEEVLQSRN
# Method in brief: as §1
# CRX = CRX (Homo sapiens, UniProt O43186 1-299); conditions: protein: recombinant; tags: N-terminal GST; dsDNA, one strand shown
# Chain of CRX (O43186 whole entry): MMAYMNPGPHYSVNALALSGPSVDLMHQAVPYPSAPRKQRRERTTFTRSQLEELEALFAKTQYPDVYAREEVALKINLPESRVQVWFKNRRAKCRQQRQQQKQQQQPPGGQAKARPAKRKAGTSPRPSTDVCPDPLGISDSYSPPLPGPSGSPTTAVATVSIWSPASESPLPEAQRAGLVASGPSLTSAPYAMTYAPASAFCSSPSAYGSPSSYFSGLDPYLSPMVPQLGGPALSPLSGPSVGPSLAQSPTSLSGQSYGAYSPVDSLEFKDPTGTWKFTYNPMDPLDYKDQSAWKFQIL
# Method in brief: as §1
# ETV1 = ETV1 (Homo sapiens, UniProt P50549 1-477); conditions: protein: recombinant; tags: N-terminal GST; dsDNA, one strand shown
# Chain of ETV1 (P50549 whole entry): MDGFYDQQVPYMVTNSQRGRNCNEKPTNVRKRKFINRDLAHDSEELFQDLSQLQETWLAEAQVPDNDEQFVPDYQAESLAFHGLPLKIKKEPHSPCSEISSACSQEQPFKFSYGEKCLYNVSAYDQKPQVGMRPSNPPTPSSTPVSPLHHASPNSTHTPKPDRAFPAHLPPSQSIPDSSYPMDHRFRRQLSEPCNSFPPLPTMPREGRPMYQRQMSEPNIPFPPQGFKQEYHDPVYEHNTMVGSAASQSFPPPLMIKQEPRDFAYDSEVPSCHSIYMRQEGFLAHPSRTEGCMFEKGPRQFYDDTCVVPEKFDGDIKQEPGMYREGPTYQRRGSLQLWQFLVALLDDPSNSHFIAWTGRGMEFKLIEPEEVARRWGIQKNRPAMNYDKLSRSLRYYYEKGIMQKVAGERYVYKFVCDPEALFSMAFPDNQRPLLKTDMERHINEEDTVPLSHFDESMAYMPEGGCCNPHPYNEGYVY
# Method in brief: as §1
sequence,measurement,setting,value
ATATCA,binding signal,FLI1,"1.23 fold enrichment (6-mer frequency, TF over GST control)"
same,binding signal,ELK1,"1.24 fold enrichment (6-mer frequency, TF over GST control)"
same,binding signal,GABPA,"1.22 fold enrichment (6-mer frequency, TF over GST control)"
same,binding signal,ERG,"1.14 fold enrichment (6-mer frequency, TF over GST control)"
same,binding signal,ELF1,"1.2 fold enrichment (6-mer frequency, TF over GST control)"
same,binding signal,EHF,"1.15 fold enrichment (6-mer frequency, TF over GST control)"
same,binding signal,SPI1,"1.13 fold enrichment (6-mer frequency, TF over GST control)"
same,binding signal,SPIB,"1.14 fold enrichment (6-mer frequency, TF over GST control)"
same,binding signal,ELK3,"1.11 fold enrichment (6-mer frequency, TF over GST control)"
same,binding signal,FEV,"1.1 fold enrichment (6-mer frequency, TF over GST control)"
same,binding signal,ETV5,"1.19 fold enrichment (6-mer frequency, TF over GST control)"
same,binding signal,HSF1,"1.04 fold enrichment (6-mer frequency, TF over GST control)"
same,binding signal,SPIC,"1.21 fold enrichment (6-mer frequency, TF over GST control)"
same,binding signal,ELF4,"1.19 fold enrichment (6-mer frequency, TF over GST control)"
same,binding signal,ELK4,"1.16 fold enrichment (6-mer frequency, TF over GST control)"
same,binding signal,ETV2,"1.29 fold enrichment (6-mer frequency, TF over GST control)"
same,binding signal,ELF3,"1.08 fold enrichment (6-mer frequency, TF over GST control)"
same,binding signal,CRX,"1.13 fold enrichment (6-mer frequency, TF over GST control)"
same,binding signal,ETV1,"1.14 fold enrichment (6-mer frequency, TF over GST control)"
